Test results from PubChem BioAssay AID1159580 (chemical genetic matrix, 2015).
Where “and” joins values, the source holds several entries; their conditions need not be identical. Equal values may be shown once. In all, about 5,500 compounds went through this assay and about 2,000 (36%) were called active. Roughly 18% stayed inconclusive and do not appear here. Cut-off read from the data, not from the text of the source: active = normalized growth mostly below about 0.91 (no sharp cut-off); inconclusive = no clear call, values can overlap the other calls; inactive = mostly above about 0.92. The list shows a part of the results.

Assay: chemical genetic growth profiling, strain panel (AID 1159580);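 note: tested at 20 µM; growth read once vehicle control cultures reached saturation at 30 °C; 1 = growth at the plate median or of vehicle wells; lower values mean less growth of the strain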
Settings: S. cerevisiae deletion strains, growth OD
[1] = locus YAL013W, strain DEP1, stronger effect = lower value
[2] = locus YBR229C, strain ROT2, stronger effect = lower value
[3] = locus YDL101C, strain DUN1, stronger effect = lower value
[4] = locus YDL134C, strain PPH21, stronger effect = lower value
[5] = locus YDR150W, strain NUM1, stronger effect = lower value
[6] = locus YEL061C, strain CIN8, stronger effect = lower value
[7] = locus YGR078C, strain PAC10, stronger effect = lower value
[8] = locus YHR030C, strain SLT2, stronger effect = lower value
[9] = locus YHR087W, strain rtc3, stronger effect = lower value
[10] = locus YJR043C, strain POL32, stronger effect = lower value
[11] = locus YJR075W, strain HOC1, stronger effect = lower value
[12] = locus YLR039C, strain RIC1, stronger effect = lower value
[13] = locus YLR058C, strain SHM2 (second series), stronger effect = lower value
[14] = locus YLR085C, strain ARP6, stronger effect = lower value
[15] = locus YLR262C, strain YPT6, stronger effect = lower value
[16] = locus YML094W, strain GIM5, stronger effect = lower value
[17] = locus YMR219W, strain ESC1, stronger effect = lower value
[18] = locus YMR263W, strain SAP30, stronger effect = lower value
[19] = locus YMR307W, strain GAS1, stronger effect = lower value
[20] = locus YNL153C, strain GIM3, stronger effect = lower value
[21] = locus YNL298W, strain CLA4 (second series), stronger effect = lower value
[22] = locus YNL322C, strain KRE1, stronger effect = lower value
[23] = locus YNR030W, strain Alg12, stronger effect = lower value
[24] = locus YPL055C, strain LGE1, stronger effect = lower value
[25] = locus YPL241C, strain CIN2, stronger effect = lower value
[26] = locus YPR135W, strain CTF4, stronger effect = lower value
[27] = locus YJL187C, strain SWE1, stronger effect = lower value
[28] = locus YKL190W, strain CNB1, stronger effect = lower value

Measured: normalized growth

CCCS(=O)(=O)c1c(C)c(C)n(Cc2ccccc2)c1N
inactive: [1] 1.02 | [2] 1.01 | [3] 0.972 | [4] 0.999 | [5] 1 | [6] 0.999 | [7] 1 | [8] 1.06 | [9] 1 | [10] 0.997 | [11] 0.99 | [12] 1.05 | [13] 1 | [15] 1.03 | [16] 1.04 | [17] 1 | [18] 0.999 | [19] 1.14 | [20] 1 | [21] 1.02 | [22] 0.999 | [23] 1.02 | locus YOL006C, strain TOP1, stronger effect = lower value 1.2 | [24] 1.06 | [25] 1.1 | [26] 1.15
active: [14] 1.27 [resistant]

Cc1cccc(Cn2c(C)c(C)c(S(=O)(=O)c3ccccc3)c2N)c1C
inactive: [1] 1.03 | [2] 1.01 | [3] 0.98 | [4] 0.978 | [5] 1.01 | [6] 0.998 | [7] 1.03 | locus YGR229C, strain SMI1, stronger effect = lower value 0.984 | [8] 0.917 | [9] 1.01 | [27] 0.996 | [10] 1 | [11] 0.996 | [28] 0.987 | [12] 0.803 | [13] 0.999 | [15] 0.873 | [16] 1.05 | [17] 1.01 | [18] 1.01 | locus YNL128W, strain TEP1, stronger effect = lower value 0.998 | [20] 1.04 | [21] 0.98 | [22] 1 | [23] 1.01 | [24] 1.06 | [25] 1.03 | [26] 1.16
active: [14] 1.24 [resistant]

CCCCCCCCCCCCCCCC(=O)OC/C=C(C)/C=C/C=C(C)/C=C/C1=C(C)CCCC1(C)C
inactive: [1] 0.994 | locus YAL021C, strain ccr4, stronger effect = lower value 1.04 | locus YAL026C, strain drs2, stronger effect = lower value 1.02 | locus YAL030W, strain snc1, stronger effect = lower value 1.03 | locus YBL061C, strain skt5, stronger effect = lower value 1.02 | locus YBR009C, strain hhf1, stronger effect = lower value 0.995 | locus YBR021W, strain FUR4, stronger effect = lower value 0.977 | locus YBR023C, strain chs3, stronger effect = lower value 1 | locus YBR171W, strain sec66, stronger effect = lower value 1.02 | [2] 0.992 | locus YBR231C, strain swc5, stronger effect = lower value 0.931 | locus YBR279W, strain paf1, stronger effect = lower value 1.01 | locus YCL011C, strain gbp2, stronger effect = lower value 1 | locus YCL016C, strain dcc1, stronger effect = lower value 1 | locus YCL029C, strain bik1, stronger effect = lower value 0.999 | locus YCL069W, strain vba3, stronger effect = lower value 1.01 | locus YCR088W, strain abp1, stronger effect = lower value 1.02 | locus YDL005C, strain med2, stronger effect = lower value 1.03 | locus YDL035C, strain GPR1, stronger effect = lower value 0.978 | locus YDL040C, strain nat1, stronger effect = lower value 1.01 | locus YDL074C, strain BRE1, stronger effect = lower value 1 | [3] 0.993 | locus YDL185W, strain tfp1, stronger effect = lower value 0.992 | locus YDL192W, strain arf1, stronger effect = lower value 0.994 | locus YDR001C, strain nth1, stronger effect = lower value 1.02 | locus YDR069C, strain doa4, stronger effect = lower value 1 | locus YDR101C, strain arx1, stronger effect = lower value 1.02 | locus YDR137W, strain rgp1, stronger effect = lower value 1.03 | [5] 1 | locus YDR159W, strain sac3, stronger effect = lower value 0.963 | locus YDR162C, strain NBP2, stronger effect = lower value 0.973 | locus YDR195W, strain ref2 1.04 | locus YDR297W, strain sur2, stronger effect = lower value 1.03 | locus YDR318W, strain mcm21, stronger effect = lower value 0.999 | locus YDR334W, strain swr1, stronger effect = lower value 1.03 | locus YDR335W, strain msn5, stronger effect = lower value 1.04 | locus YDR388W, stronger effect = lower value 1.02 | locus YDR392W, strain spt3, stronger effect = lower value 1.05 | locus YDR502C, strain sam2, stronger effect = lower value 0.994 | locus YEL003W, strain gim4, stronger effect = lower value 1.01 | locus YEL037C, strain rad23, stronger effect = lower value 1.02 | locus YEL061C, strain CIN8 (second series), stronger effect = lower value 1.02 | [6] 0.993 | locus YER015W, strain faa2, stronger effect = lower value 1.02 | locus YER016W, strain bim1, stronger effect = lower value 1.02 | locus YER110C, stronger effect = lower value 0.985 | locus YER111C, strain swi4, stronger effect = lower value 1.02 | locus YER155C, strain BEM2 (second series), stronger effect = lower value 1.03 | locus YER155C, strain BEM2, stronger effect = lower value 0.998 | locus YER167W, strain BCK2, stronger effect = lower value 0.989 | locus YFR010W, strain ubp6, stronger effect = lower value 1.03 | locus YGL078C, strain dbp3, stronger effect = lower value 0.993 | locus YGL086W, strain mad1, stronger effect = lower value 1.01 | locus YGL167C, strain pmr1, stronger effect = lower value 1.02 | locus YGL173C, strain kem1, stronger effect = lower value 1.01 | locus YGL227W, strain vid30, stronger effect = lower value 1.01 | locus YGL240W, strain doc1, stronger effect = lower value 1.03 | locus YGL248W, strain PDE1, stronger effect = lower value 1 | locus YGL253W, strain hxk2, stronger effect = lower value 0.976 | locus YGR135W, strain pre9, stronger effect = lower value 0.929 | locus YGR252W, strain gcn5, stronger effect = lower value 1.04 | locus YHR013C, strain ard1, stronger effect = lower value 1.05 | locus YHR027C, strain rpn1, stronger effect = lower value 0.969 | [8] 0.995 and 0.963 | locus YHR079C, strain IRE1 (second series), stronger effect = lower value 1.01 | locus YHR079C, strain IRE1, stronger effect = lower value 0.925 | locus YHR094C, strain hxt1, stronger effect = lower value 0.983 | locus YHR129C, strain ARP1, stronger effect = lower value 0.999 | locus YHR142W, strain chs7, stronger effect = lower value 1.01 | locus YHR200W, strain rpn10, stronger effect = lower value 0.998 | locus YIL066C, strain RNR3, stronger effect = lower value 0.987 | locus YIL073C, strain SPO22, stronger effect = lower value 0.879 | locus YIL125W, strain kgd1, stronger effect = lower value 0.992 | locus YIR030C, strain dcg1, stronger effect = lower value 0.989 | locus YJL092W, strain hpr5, stronger effect = lower value 1.02 | locus YJL095W, strain BCK1 (second series), stronger effect = lower value 1.03 | locus YJL095W, strain BCK1, stronger effect = lower value 0.995 and 0.989 | locus YJL115W, strain asf1, stronger effect = lower value 1.02 | locus YJL129C, strain trk1, stronger effect = lower value 1.04 | locus YJL134W, strain LCB3, stronger effect = lower value 0.991 | locus YJL154C, strain vps35, stronger effect = lower value 1.02 | locus YJL164C, strain tpk1, stronger effect = lower value 0.996 | locus YJL166W, strain qcr8, stronger effect = lower value 1.04 | locus YJL168C, strain set2, stronger effect = lower value 0.994 | locus YJL187C, strain SWE1 (second series), stronger effect = lower value 1.01 | [27] 1.03 | [10] 0.995 | locus YJR066W, strain TOR1, stronger effect = lower value 0.901 | locus YKL009W, strain mrt4, stronger effect = lower value 0.993 | locus YKL068W, stronger effect = lower value 0.985 | locus YKL085W, strain MDH1 (second series), stronger effect = lower value 0.985 | locus YKL085W, strain MDH1, stronger effect = lower value 0.985 | locus YKL160W, strain elf1, stronger effect = lower value 1.02 | [28] 0.998 | locus YKR001C, strain vps1, stronger effect = lower value 0.991 | locus YKR026C, strain gcn3, stronger effect = lower value 1.03 | locus YKR091W, strain srl3, stronger effect = lower value 1.01 | locus YLL001W, strain dnm1, stronger effect = lower value 1.01 | locus YLL026W, stronger effect = lower value 0.975 | locus YLL041C, strain sdh2, stronger effect = lower value 1.02 | locus YLR027C, strain aat2, stronger effect = lower value 1.01 | [12] 1 | locus YLR058C, strain SHM2, stronger effect = lower value 0.988 | locus YLR102C, strain apc9, stronger effect = lower value 0.993 | locus YLR113W, strain HOG1, stronger effect = lower value 0.99 | locus YLR221C, strain rsa3, stronger effect = lower value 0.98 | locus YLR258W, strain gsy2, stronger effect = lower value 1 | locus YLR262C, strain YPT6 (second series), stronger effect = lower value 1.01 | [15] 1.04 | locus YLR268W, strain sec22, stronger effect = lower value 0.996 | locus YLR320W, strain mms22, stronger effect = lower value 1 | locus YLR330W, strain CHS5, stronger effect = lower value 0.993 | locus YLR342W, strain FKS1 (second series), stronger effect = lower value 0.993 | locus YLR342W, strain FKS1, stronger effect = lower value 1.02 | locus YLR357W, strain rsc2, stronger effect = lower value 0.994 | locus YLR370C, strain arc18, stronger effect = lower value 1.02 | locus YLR371W, strain rom2, stronger effect = lower value 1 | locus YLR384C, strain iki3, stronger effect = lower value 1.02 | locus YLR418C, strain cdc73, stronger effect = lower value 0.922 | locus YML016C, strain PPZ1, stronger effect = lower value 0.994 | locus YML032C, strain rad52, stronger effect = lower value 1.01 | locus YML120C, strain ndi1, stronger effect = lower value 1.05 | locus YML124C, strain tub3, stronger effect = lower value 0.993 | locus YMR058W, strain fet3, stronger effect = lower value 0.999 | locus YMR078C, strain ctf18, stronger effect = lower value 0.996 | locus YMR125W, strain sto1, stronger effect = lower value 1.01 | locus YMR129W, stronger effect = lower value 1.01 | locus YMR205C, strain PFK2, stronger effect = lower value 1.01 | locus YMR223W, strain ubp8, stronger effect = lower value 0.959 | locus YMR231W, strain pep5, stronger effect = lower value 1.02 | [18] 1 | [19] 1 | locus YNL067W, strain RPL9B, stronger effect = lower value 1.02 | locus YNL071W, strain lat1, stronger effect = lower value 0.97 | [20] 1.04 | locus YNL183C, strain NPR1, stronger effect = lower value 0.967 | locus YNL209W, strain ssb2, stronger effect = lower value 0.991 | locus YNL233W, strain BNI4, stronger effect = lower value 0.994 | locus YNL248C, strain rpa49, stronger effect = lower value 1.05 | locus YNL250W, strain rad50, stronger effect = lower value 1.01 | locus YNL271C, strain bni1, stronger effect = lower value 0.995 | locus YNL298W, strain CLA4, stronger effect = lower value 1 | locus YNL307C, strain MCK1, stronger effect = lower value 0.989 | locus YNL322C, strain KRE1 (second series), stronger effect = lower value 1.04 | locus YNR049C, strain mso1, stronger effect = lower value 1.02 | locus YNR052C, strain pop2, stronger effect = lower value 0.998 | locus YOL012C, strain htz1 0.785 | locus YOL147C, strain pex11, stronger effect = lower value 0.991 | locus YOR001W, strain rrp6, stronger effect = lower value 1.05 | locus YOR061W, strain CKA2, stronger effect = lower value 0.99 | locus YOR069W, strain VPS5, stronger effect = lower value 0.992 | locus YOR070C, strain gyp1, stronger effect = lower value 1.01 | locus YOR080W, strain dia2, stronger effect = lower value 1.02 | locus YOR083W, strain WHI5, stronger effect = lower value 0.984 | locus YOR106W, strain vam3, stronger effect = lower value 0.962 | locus YOR136W, strain idh2, stronger effect = lower value 1 | locus YOR144C, strain elg1, stronger effect = lower value 0.99 | locus YOR184W, strain ser1, stronger effect = lower value 0.991 | locus YOR231W, strain MKK1, stronger effect = lower value 0.974 | locus YOR265W, strain rbl2, stronger effect = lower value 1.02 | locus YOR270C, strain vph1, stronger effect = lower value 1.05 | locus YOR290C, strain snf2, stronger effect = lower value 1.03 | locus YOR316C, strain cot1, stronger effect = lower value 0.992 | locus YPL051W, strain arl3, stronger effect = lower value 1.02 | locus YPL078C, strain atp4, stronger effect = lower value 1.01 | locus YPL106C, strain sse1, stronger effect = lower value 1.07 | locus YPL240C, strain hsp82, stronger effect = lower value 1.01 | locus YPL256C, strain CLN2, stronger effect = lower value 0.916 | locus YPR119W, strain clb2, stronger effect = lower value 0.998 | locus YPR141C, strain kar3, stronger effect = lower value 0.983 | locus YPR163C, strain tif3, stronger effect = lower value 1 | locus YPR167C, strain met16, stronger effect = lower value 0.992 | strain wtn01, stronger effect = lower value 0.972
